Reference: PubChem BioAssay (EPA / NIEHS)
Inconclusive results are not listed. Activity calls are given as the source filed them. Rule for the calls: active = hit-call score of the fitted dose curve at least 0.9, where 1 is the maximum; inconclusive = response in the unintended direction; inactive = score below 0.9.

tested on: guinea pig Atrionatriuretic Peptide Receptor A (ANPA), gene 100135578; assay: NVS_GPCR_gANPA: NovaScreen (NVS) G Protein-Coupled Receptor Assay for guinea pig Atrionatriuretic Peptide Receptor A (ANPA) (AID 2283291)
Method in brief: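 Displacement of specific radioligand from guinea pig cerebellum membranes was read by scintillation after 1 h. A duplicate single-point screen at 25 uM was followed by a concentration series up to 50 uM, analysed relative to DMSO.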

Row | SMILES | outcome
1 | COCC(C)O (centres undefined) | inactive
2 | O=C(OCCCCCCOC(=O)c1ccccc1)c1ccccc1 | inactive
3 | Oc1ccc2c(c1)OC[C@@H](N1CCC(O)(c3ccc(F)cc3)CC1)[C@H]2O | inactive
4 | CCCCCCCCCCCCCCCCO | inactive

biological target: rat Corticotropin Releasing Factor Receptor (CRF), Crhr1 (gene 58959) (UniProt P35353); assay: NVS_GPCR_rCRF: NovaScreen (NVS) G Protein-Coupled Receptor Assay for rat Corticotropin Releasing Factor Receptor (CRF) (AID 2283300)
Sequence (P35353 whole entry, looked up): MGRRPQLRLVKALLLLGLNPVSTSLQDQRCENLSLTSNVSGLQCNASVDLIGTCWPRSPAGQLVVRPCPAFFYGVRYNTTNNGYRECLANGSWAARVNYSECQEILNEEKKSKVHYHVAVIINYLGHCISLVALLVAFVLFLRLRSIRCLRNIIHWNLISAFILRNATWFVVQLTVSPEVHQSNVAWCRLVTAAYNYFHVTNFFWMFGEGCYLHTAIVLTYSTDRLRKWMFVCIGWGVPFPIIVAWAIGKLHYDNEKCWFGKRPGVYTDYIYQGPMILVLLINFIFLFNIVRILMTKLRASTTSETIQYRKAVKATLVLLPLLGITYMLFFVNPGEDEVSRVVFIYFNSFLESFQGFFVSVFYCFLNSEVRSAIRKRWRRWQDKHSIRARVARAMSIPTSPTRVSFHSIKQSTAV
Method in brief: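 Single-concentration (25 uM, duplicate) radioligand binding on rat cortical membrane preparations, counted by scintillation after 2 h. Activity scored as signal loss relative to DMSO negative control.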

Row | SMILES | outcome
5 | CCNc1nc(N)nc(Cl)n1 | inactive
6 | COCCOCCOCCOC | inactive
7 | OCCO | inactive
8 | C[C@]12CC[C@@H]3c4ccc(O)cc4CC[C@H]3[C@@H]1CCC2=O | inactive

biological target: Voltage-dependent N-type calcium channel subunit alpha-1B (Rattus norvegicus) (UniProt Q02294); assay: NVS_IC_rCaChN: NovaScreen (NVS) Ion Channel Assay for rat Calcium Channel, Type N (CaChN) (AID 2283317)

Row | SMILES | outcome
9 | NCC1(Cc2noc(=O)[nH]2)CCCCC1 | inactive
10 | CCCCCCCCCCCCCCCS(=O)(=O)Oc1ccccc1 | inactive
11 | CC[C@@H]1C[C@H](N(Cc2cc(C(F)(F)F)cc(C(F)(F)F)c2)C(C)=O)c2cc(C(F)(F)F)ccc2N1C(=O)OC(C)C | inactive
12 | C[C@@H](Oc1ccc(CNC(=O)c2cccnc2Oc2ccc3c(c2)OCO3)c(F)c1)C(=O)O | inactive
13 | OCC(CO)(CO)CO | inactive
14 | CNCc1ccc(NC(=O)c2c[nH]c3c2C(=O)CCC3)cc1 | inactive
15 | CN(C)CCCN(C)CCCN(C)C | inactive
16 | CC(C)COC(=O)CCCCC(=O)OCC(C)C | inactive

biological target: bovine Gamma-Aminobutyric Acid Type A Receptor BDZ, alpha 1 site (GABARa1), GABRA1 (gene 780973) (UniProt P08219); assay: NVS_LGIC_bGABARa1: NovaScreen (NVS) Ligand-Gated Ion Channel Assay for bovine Gamma-Aminobutyric Acid Type A Receptor BDZ, alpha 1 site (GABARa1) (AID 2283321)
Sequence (P08219 whole entry, looked up): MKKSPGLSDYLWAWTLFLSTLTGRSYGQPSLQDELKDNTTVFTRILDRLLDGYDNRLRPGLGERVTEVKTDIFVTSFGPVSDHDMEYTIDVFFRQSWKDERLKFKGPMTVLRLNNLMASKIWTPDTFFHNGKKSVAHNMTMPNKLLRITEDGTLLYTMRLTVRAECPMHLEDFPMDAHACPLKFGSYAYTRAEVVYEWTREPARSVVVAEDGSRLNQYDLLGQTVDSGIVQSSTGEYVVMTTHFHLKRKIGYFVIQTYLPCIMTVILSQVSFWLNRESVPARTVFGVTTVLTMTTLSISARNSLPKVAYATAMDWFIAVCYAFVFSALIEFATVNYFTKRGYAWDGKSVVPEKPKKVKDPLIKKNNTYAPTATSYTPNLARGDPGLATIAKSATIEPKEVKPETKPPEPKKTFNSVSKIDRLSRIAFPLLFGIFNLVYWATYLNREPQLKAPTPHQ
Method in brief: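 Bovine cortex membrane preparation, benzodiazepine site on GABA-A alpha1; specific radioligand displacement read after 0.75 h by filtration and scintillation. Screen at 25 uM, then singleton titrations up to 50 uM; DMSO baseline.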

Row | SMILES | outcome | AC50
17 | Cn1cnc([N+](=O)[O-])c1Sc1ncnc2nc[nH]c12 | inactive | 
18 | CCOc1ccc2[nH]cc(C(=O)NCc3ccccc3)c(=O)c2n1 | inactive | 
19 | C#C[C@]1(O)CC[C@H]2[C@@H]3CCC4=CC(=O)CC[C@@H]4[C@H]3CC[C@@]21CC |  | 2230 nM (active)
20 | C1=CCCC=CCCC=CCC1 | inactive | 
21 | Cc1cc(SC2=C(O)C[C@@](CCc3ccc(N)cc3)(C(C)C)OC2=O)c(C(C)(C)C)cc1CO |  | 22600 nM (active)
22 | CNCc1ccc(NC(=O)c2c[nH]c3c2C(=O)CCC3)cc1 |  | 62.6 nM (active)
23 | NC(=O)N1c2ccccc2C=Cc2ccccc21 | inactive | 

biological target: rat Oxytocin Receptor (OXT), Oxtr (gene 25342) (UniProt P70536); assay: NVS_GPCR_rOXT: NovaScreen (NVS) G Protein-Coupled Receptor Assay for rat Oxytocin Receptor (OXT) (AID 2283330)
Sequence (P70536 whole entry, looked up): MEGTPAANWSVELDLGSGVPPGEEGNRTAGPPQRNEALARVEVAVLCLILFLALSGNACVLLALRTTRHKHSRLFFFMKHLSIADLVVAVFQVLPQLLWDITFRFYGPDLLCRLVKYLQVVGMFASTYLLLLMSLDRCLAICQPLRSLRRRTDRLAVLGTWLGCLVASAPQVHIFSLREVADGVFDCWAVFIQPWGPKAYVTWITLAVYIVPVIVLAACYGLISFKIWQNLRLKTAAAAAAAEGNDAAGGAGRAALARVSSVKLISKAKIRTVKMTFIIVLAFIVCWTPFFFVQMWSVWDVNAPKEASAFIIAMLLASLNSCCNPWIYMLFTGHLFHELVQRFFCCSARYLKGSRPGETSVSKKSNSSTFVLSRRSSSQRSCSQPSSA
Method in brief: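 Binding to rat uterine membrane receptor was followed by scintillation counting of filter-trapped radioligand after 1 h. A 25 uM duplicate single-point screen preceded concentration series with a top of 50 uM. Signal loss was analysed relative to DMSO.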

Row | SMILES | outcome
24 | NCC1(Cc2noc(=O)[nH]2)CCCCC1 | inactive
25 | NC(N)=O | inactive
26 | CCOC(=O)COc1ccc2c(c1)CC(NCC(O)c1cccc(Cl)c1)CC2 (centres undefined) | inactive

biological target: Norway rat Vesicular Monoamine Transporter (VMAT2), neurotransmitter transporter, Slc18a2 (gene 25549) (UniProt Q01827); assay: NVS_TR_rVMAT2: NovaScreen (NVS) Transporter Assay for Norway rat Vesicular Monoamine Transporter (VMAT2), neurotransmitter transporter (AID 2283376);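 note: actives lower the bound radioligand signal below the DMSO level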
Sequence (Q01827 whole entry, looked up): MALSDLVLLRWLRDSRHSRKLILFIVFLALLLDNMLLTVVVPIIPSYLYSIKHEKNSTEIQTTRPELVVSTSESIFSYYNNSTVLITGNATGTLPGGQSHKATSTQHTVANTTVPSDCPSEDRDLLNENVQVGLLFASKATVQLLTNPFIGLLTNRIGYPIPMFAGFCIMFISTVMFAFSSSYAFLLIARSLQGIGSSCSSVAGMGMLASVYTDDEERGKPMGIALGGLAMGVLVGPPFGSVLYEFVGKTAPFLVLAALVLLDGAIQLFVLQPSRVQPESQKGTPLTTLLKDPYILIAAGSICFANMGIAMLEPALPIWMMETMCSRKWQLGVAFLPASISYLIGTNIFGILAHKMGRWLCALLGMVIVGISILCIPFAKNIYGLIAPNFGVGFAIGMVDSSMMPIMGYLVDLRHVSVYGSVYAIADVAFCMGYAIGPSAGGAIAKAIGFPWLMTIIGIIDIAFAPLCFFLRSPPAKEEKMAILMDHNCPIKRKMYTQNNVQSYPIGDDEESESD
Method in brief: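 Filter-based scintillation counting of radioligand bound to rat forebrain-derived VMAT2 protein, cell-free, 1 h post-dose. Signal loss relative to DMSO control scored; single-concentration duplicate screen (25 uM) followed by concentration-response testing of actives.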

Row | SMILES | outcome
27 | Nc1ccc(Oc2cccc(Oc3ccc(N)cc3)c2)cc1 | inactive
28 | O=C1c2ccccc2C(=O)c2c(Cl)cccc21 | inactive
29 | Cc1cc(C)c(C=O)c(C)c1 | inactive
